From PubChem BioAssay
IDE exosite inh: insulin-degrading enzyme (human) exo-site inhibition; P14735; purified IDE, FL-6b probe fluorescence polarization; active compounds read low; z-score at 20 µM; 6.3% of 17,000 active;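 active = z-score of -3 or lower, meaning strong loss of probe binding signal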;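 note: His-tagged human IDE residues 42-1019 made in E. coli with 30 nM FL-6b probe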
* marks the source's active call; other numbers are inactive results; ! = not confirmed by another sample. The entries come from a sample that favours hits as a whole.

SMILES | IDE exosite inh
Cc1cccc(-c2ccc([C@H]3[C@H](CO)N4CCCCN(C(=O)NC(C)C)C[C@@H]34)cc2)c1 | -13.7*
COc1ccc(-c2ccc([C@@H]3[C@H]4CN(C(=O)C5CCCC5)CC(=O)N4[C@H]3CO)cc2)cc1 | -1.11
COc1cccc(-c2ccc([C@H]3[C@H](CO)N4CCCCN(C(=O)c5ccc6c(c5)OCO6)C[C@@H]34)cc2)c1 | 0.902
CC(=O)NC[C@H]1[C@@H](c2ccccc2)[C@H](CO)N1C(=O)Cc1cccnc1 | 4.31
OC[C@@H]1[C@H](c2ccc(C#Cc3ccccc3F)cc2)[C@@H]2CN(Cc3cncnc3)CCCCN12 | -3.51*
N#C[C@@H]1[C@@H](c2ccccc2-c2ccccc2F)[C@@H](CO)N1C(=O)C1CC1 | 3.25
CCS(=O)(=O)N1CC(=O)N2[C@H](CO)[C@@H](c3ccc(-c4ccc(C)cc4)cc3)[C@@H]2C1 | -2.5
O=C(Nc1ccc(F)cc1)N1CC(=O)N2[C@H](C1)[C@H](c1ccc(-c3ccc(F)cc3)cc1)[C@@H]2CO | 0.161
CN(C)CC#Cc1ccc([C@H]2[C@@H](CO)N3CCCCN(C(=O)C4CCC4)C[C@H]23)cc1 | 0.0632
C[C@@H]1CN([C@H](C)CO)C(=O)CCCn2nncc2CO[C@H]1CN(C)Cc1ccccc1C(=O)O | -1.51
O=C(NC1CCCC1)N1CCCCN2[C@H](CO)[C@@H](c3ccc(/C=C/c4ccccc4)cc3)[C@@H]2C1 | -2.8
OC[C@H]1[C@@H](c2ccc(C#Cc3ccccc3)cc2)[C@@H]2CN(CC3CCOCC3)CCCCN12 | -5.38*
Cc1cccc(-c2ccc([C@H]3[C@@H](CO)N4CCCCN(C(=O)NC(C)C)C[C@H]34)cc2)c1 | -13.2*
O=C(c1ccccn1)N1CC(=O)N2[C@H](C1)[C@@H](c1ccc(C#Cc3ccccc3)cc1)[C@@H]2CO | -2.86
Cc1noc(C)c1NC(=O)N(C)C[C@@H]1Oc2cc(C#CCN(C)C)ccc2S(=O)(=O)N([C@H](C)CO)C[C@H]1C | -1.32
O=C(C1CCOCC1)N1CC(=O)N2[C@@H](CO)[C@H](c3ccc(-c4cccnc4)cc3)[C@@H]2C1 | -0.28
Cc1ccccc1-c1ccc([C@H]2[C@H]3CN(C(=O)c4ccncc4)CC(=O)N3[C@H]2CO)cc1 | 0.379
COc1cccc(S(=O)(=O)Nc2ccc3c(c2)C(=O)N(C)[C@@H]2CC[C@H](CC(=O)NCC4CCCCC4)O[C@@H]2CO3)c1 | 0.446
CCCC#Cc1ccc([C@@H]2[C@@H](CO)N3CCCCN(Cc4cncnc4)C[C@H]23)cc1 | 3.71
O=C(c1cnccn1)N1CC(=O)N2[C@H](CO)[C@@H](c3ccc(/C=C/c4ccccc4)cc3)[C@H]2C1 | -6.5*
CCN(C[C@@H]1N[C@H](CO)[C@H]1c1ccc(C2=CCCC2)cc1)C(=O)c1ccncc1 | -0.0104
COC(=O)c1ccc(CN2CC(=O)N3[C@H](CO)[C@H](c4ccc(-c5ccccc5F)cc4)[C@H]3C2)cc1 | 0.637
CN1C(=O)c2cc(NC(=O)Cc3cccs3)ccc2OC[C@@H]2O[C@@H](CC(=O)NCCCN3CCOCC3)CC[C@H]21 | -1.04
COCC#Cc1ccc([C@H]2[C@H](CO)N3CCCCN(Cc4cncnc4)C[C@@H]23)cc1 | 3.81
COCC(=O)Nc1ccc2c(c1)[C@@H]1C[C@@H](CC(=O)N[C@@H](C)c3ccccc3)O[C@H](CO)[C@@H]1O2 | -1.21
SMILES | IDE exosite inh
C[C@H]1CN([C@@H](C)CO)C(=O)CCCn2nncc2CO[C@H]1CN(C)C(=O)Nc1ccccc1C(F)(F)F | -0.454
COc1cccc(S(=O)(=O)N2C[C@H](O)COC[C@H]3O[C@H](CC(=O)N4CCN(c5ccccc5)CC4)CC[C@@H]32)c1 | -2.28
C[C@H]1CCCCO[C@H](CN(C)S(=O)(=O)c2ccc(F)cc2)[C@@H](C)CN([C@@H](C)CO)C(=O)c2cc(N(C)C)ccc2O1 | -0.461
C[C@@H]1CN([C@H](C)CO)C(=O)c2cc(N(C)C)ccc2O[C@@H]1CN(C)Cc1ccc(Oc2ccccc2)cc1 | -2.32
C/C=C/c1ccc(C2[C@@H]3CN(C(=O)Cc4ccccc4)C[C@H]2N3)cc1 (stereo partly drawn) | 2.21
O=C(NC1CCCC1)N1CC(=O)N2[C@@H](CO)[C@H](c3ccc(-c4cccnc4)cc3)[C@@H]2C1 | -4.94*
COc1cccc(NC(=O)N2[C@@H]3CNC[C@H]2C3c2ccc(-c3cccc(OC)c3)cc2)c1 (stereo partly drawn) | -7.29*!
COc1cccc(-c2ccc([C@@H]3[C@@H](CO)N4C(=O)CN(C(=O)C5CC5)C[C@H]34)cc2)c1 | -5.23*
CCC(=O)NC[C@@H]1[C@@H](c2ccc(-c3ccccc3)cc2)[C@H](CO)N1C(=O)C1CC1 | -1.89
CCC(=O)N1CC(=O)N2[C@H](CO)[C@H](c3ccc(-c4ccccc4C)cc3)[C@@H]2C1 | -7.96*
O=C(Nc1cccc(F)c1)N1CCCCN2[C@@H](CO)[C@H](c3ccc(C#Cc4ccccc4)cc3)[C@@H]2C1 | -3.53*
CCCC#Cc1ccc([C@H]2[C@H](CO)N3C(=O)CN(C(=O)CN4CCOCC4)C[C@@H]23)cc1 | 1.24
COc1cccc(-c2ccc([C@H]3[C@@H](CO)N4C(=O)CN(C(=O)C5CCOCC5)C[C@H]34)cc2)c1 | -8.69*
